Sampled rows, rich in hits. Any-hit rate of the full collection: about 2.9%.
PME-1 inh – blocks human protein phosphatase methylesterase 1; recombinant PME-1, FP-Rh probe fluorescence polarization; inhibition, % at 5.9 µM; 0.53% of 320,000 active; Q9Y570;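 active means inhibition above the campaign mean of all compounds plus 3 SD, cut at about 26% in these data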;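 further: competitive labeling of PME-1 active site by serine hydrolase directed probe; 0% = PME-1 with DMSO and 100% = wells lacking PME-1 enzyme; inhibitors block probe labeling so polarization falls and inhibition rises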
PAFAH1B2 inh – inhibitors of human PAFAH1B2; P68402; recombinant PAFAH1B2, FP-rhodamine activity probe, fluorescence polarization; inhibition, % at 3.39 µM; 1.2% of 340,000 active; AID 492953;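 active means inhibition above the mean of all tested compounds plus 3 SD, cut at about 24% in these data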;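 further: 0% = enzyme with DMSO and 100% = wells lacking PAFAH1B2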
Target sequence (P68402 whole entry, looked up): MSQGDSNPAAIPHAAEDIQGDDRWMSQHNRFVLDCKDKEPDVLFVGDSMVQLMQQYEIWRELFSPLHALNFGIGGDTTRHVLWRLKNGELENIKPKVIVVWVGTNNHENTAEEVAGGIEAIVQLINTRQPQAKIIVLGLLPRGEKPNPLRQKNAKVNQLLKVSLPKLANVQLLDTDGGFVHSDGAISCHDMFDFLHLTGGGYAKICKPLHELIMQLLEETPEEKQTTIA
Fam108B counter – blocks mouse Fam108B hydrolase in RBBP9 counter-screen. inhibition, % at 9.51 µM. recombinant Fam108B, FP-Rh probe fluorescence polarization. 0.33% of 300,000 active;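 active means inhibition above the screen mean inhibition plus 3 SD, computed separately per campaign, cut at about 18% in these data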;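 further: inhibitors lower polarization as less probe binds the enzyme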
PAFAH1B3 inh – blocks human PAF acetylhydrolase 1B catalytic subunit 3 | inhibition, % at 3.39 µM | Q15102 | AID 492972 | recombinant PAFAH1B3, FP-rhodamine probe, fluorescence polarization | 0.28% of 340,000 active;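 active means inhibition above the screen-wide average of all tested compounds plus 3 SD, cut at about 25% in these data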;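 further: 0% = enzyme with DMSO only and 100% = wells lacking PAFAH1B3 protein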
Target sequence (Q15102 whole entry, looked up): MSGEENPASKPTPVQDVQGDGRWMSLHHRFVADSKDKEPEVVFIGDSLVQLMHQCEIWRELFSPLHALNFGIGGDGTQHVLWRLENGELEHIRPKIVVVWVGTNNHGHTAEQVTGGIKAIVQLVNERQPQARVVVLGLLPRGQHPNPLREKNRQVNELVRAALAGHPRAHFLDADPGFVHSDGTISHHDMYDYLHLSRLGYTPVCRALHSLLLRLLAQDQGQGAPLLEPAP
PAFAH2 inh – inhibitors of human PAFAH2; inhibition, % at 3.39 µM; recombinant PAFAH2, FP-rhodamine activity probe, fluorescence polarization; 0.99% of 340,000 active;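 active means inhibition above the mean over all tested compounds plus 3 SD, cut at about 30% in these data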;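 further: inhibitors block probe labeling of enzyme so polarization drops; 0% = enzyme with DMSO and 100% = wells lacking PAFAH2 protein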
pPAFAH inh – pPAFAH (human) enzyme inhibition | 1.5% of 330,000 active | recombinant pPAFAH, FP-rhodamine probe fluorescence polarization | inhibition, % at 3.39 µM | AID 463082;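 active means inhibition above the mean inhibition across the screen plus 3 SD, cut at about 25% in these data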;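 further: inhibitors block binding of the rhodamine activity-based probe so polarization drops; 0% = enzyme with DMSO and 100% = wells lacking pPAFAH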
Active calls of the source: *; x = no result shown.

SMILES	PME-1 inh	PAFAH1B2 inh	Fam108B counter	PAFAH1B3 inh	PAFAH2 inh	pPAFAH inh
Oc1ccc(CNc2ccc(F)cc2)c2cccnc12	-2	5	8	16	7	3
COc1ccc(C(=O)O)cc1S(=O)(=O)Nc1ccc(C)cc1	7	13	0	1	-7	4
CC1CCN(S(=O)(=O)c2ccc(NC(=O)Cc3cccs3)cc2)CC1	-2	31*	0	-1	2	13
CC(=O)C[C@@H](O)CC(=O)[C@H]1OC(=O)CCCCCc2ccccc21	x	7	x	13	0	5
O=C(NCc1ccc(Cl)cc1)C(=O)NCC1OCCN1S(=O)(=O)c1cc(F)ccc1F (stereo not given)	1	30*	-1	0	3	11
CN(C)c1ccc(NC(=O)CSc2n[nH]c(-c3ccncc3)n2)cc1	x	3	x	-1	2	x
O=C(Nc1nc(-c2ccco2)c(-c2ccco2)s1)C1CCC1	12	-4	8	4	5	28*
O=S(=O)(Nc1nc(-c2ccccc2)cs1)c1cc(Cl)ccc1Cl	14	-3	-3	-6	21	28*
COCCOC(=O)c1c(C)nc(SCC(=O)Nc2ccc(OC)cc2)c(C#N)c1-c1ccco1	-2	-3	3	5	1	27*
COC(=O)C1=C(Nc2ccccc2NS(=O)(=O)c2ccc(C(F)(F)F)cc2Cl)CSC1	-3	28*	-2	2	8	24
CN1CCN(C(=O)c2ccc(S(=O)(=O)Nc3ccccc3)cc2)CC1	-2	5	x	1	2	25*
CC1(C)C(=O)Nc2ccccc2N1C(=O)COc1ccccc1C#N	x	0	x	1	9	9
COc1ccc(C=C2C(=O)OC(C)(C)OC2=O)cc1OC	3	-5	-3	0	4	-9
O=C(COC(=O)C1CCN(c2ccc(C(F)(F)F)cn2)CC1)NCc1ccc(Cl)cc1Cl	-9	2	-6	0	7	5
CCCc1ccc(-c2cc(C(=O)N3CCN(c4ccccn4)CC3)c3ccccc3n2)cc1	-8	-7	-2	-2	-9	2
N/C(=N\OC(=O)c1cccc(Cn2cc(C(F)(F)F)ccc2=O)c1)c1ccc(Cl)cc1	-15	x	-9	x	x	-3
Cc1cc(C(=O)COc2cccc3cccnc23)c(C)n1C	18	13	8	7	26	26*
CCCCOC(=O)Nc1nnc(CCc2ccccc2)s1	4	7	0	4	-1	26*
CCCCCCC(=O)N1CCC(c2nc3c(nnn3Cc3ccccc3Cl)c(=O)[nH]2)CC1	27*	3	-3	-1	14	1
Cc1noc(C)c1C(c1ccccc1)c1ccccc1	3	29*	5	1	-3	2
CC(=O)c1c(C)[nH]c(C(=O)CN2C(=O)NC3(CCCCC3C)C2=O)c1C (stereo not given)	x	6	x	1	4	x
O=C(CSc1ccc(Cl)cc1)Nc1ccc(C2SCCS2)cc1	4	16	3	6	5	6
Cc1ccc(SCCC(=O)Nc2ccc(Br)c(C)c2)cc1	-22	15	-26	2	-2	-1
C=CCn1c(COc2ccc(F)cc2)nnc1SCC(=O)NC1CCS(=O)(=O)C1 (stereo not given)	4	5	3	-8	0	0
COc1cccc(-c2nnc(SCCC(=O)O)n2C)c1	1	5	9	7	0	4
SMILES	PME-1 inh	PAFAH1B2 inh	Fam108B counter	PAFAH1B3 inh	PAFAH2 inh	pPAFAH inh
CCOc1ccc(NS(=O)(=O)c2ccc(C(=O)NNC(=O)c3ccccc3O)cc2)cc1	-1	3	-1	1	-1	26*
CCOC(=O)n1cc(C(=O)c2ccccc2O)cn1	-8	-3	-1	-1	20	5
O=C(CC1CCCC1)N1CCN(S(=O)(=O)c2ccccc2)CC1	-4	1	x	7	1	3
Cc1ccc(C2C(C#N)=C(N)SC(N)=C2C#N)cc1	x	-15	x	-30	-67	x
COc1cc(S(=O)(=O)Nc2cccc(C)c2)ccc1NC(=O)c1cccnc1	-1	-2	-1	-2	-7	30*
Cc1cc(C=C2C(=O)CCCC2=O)c(C)n1-c1ccccc1	4	5	5	18	1	13
O=C(O)COc1ccccc1/C=N/NC(=O)c1cc(-c2ccc(F)cc2)nc2ccccc12	-2	-3	-2	2	7	6
Cc1nn(-c2ccc(F)cc2)c2sc(C(=O)N3CCCCCC3)cc12	2	0	2	5	0	4
COc1cccc(N2CC(C(=O)Nc3ccc(C(=O)OC(C)C)cc3)CC2=O)c1 (stereo not given)	-2	-3	6	9	3	25*
CC(=O)OCC(=O)Nc1c(C)cc(C)cc1C	-12	-2	-5	-1	0	-6
CCOc1ncccc1C(=O)OC(C)C(=O)NC1CCCCC1 (stereo not given)	x	0	x	3	2	x
O=C(Nc1ccc2nc(-c3ccco3)c(-c3ccco3)nc2c1)NC1CC1	x	21	x	36*	35*	x
Cc1ccccc1-c1nnn(C/C(N)=N/O)n1	2	4	-6	6	-1	3
Cc1cc(N/N=C/c2ccccc2O)nc(-c2ccccc2O)n1	19	2	19*	2	4	11
O=C(O)c1oc2ccccc2c1CSc1ccc(Cl)cc1	3	29*	2	4	-1	2
O=C(NCCCN1CCOCC1)c1cccc(S(=O)(=O)Nc2ccc(F)cc2)c1	-1	3	x	-3	3	27*
COc1ccc(-c2nn(CCC(=O)O)cc2/C=C2\SC(N)=NC2=O)cc1	5	4	1	16	3	-3
COc1cc(/C=N/Nc2nc(C)nc3c2cnn3-c2ccccc2)ccc1O	x	28*	x	5	9	x
O=C(COC(=O)Cc1ccsc1)NC1CCCCCC1	6	11	-1	4	14	30*
CCCNC(=O)C1CC(=O)N(c2ccc(OCc3ccc(Cl)cc3)cc2)C1 (stereo not given)	2	30*	0	0	-3	9
O=C1C=C(Nc2ccc(O)cc2)C(=O)c2ccccc21	14	2	8	6	3	9
COc1ccc(-n2c(C)cc(C(=O)CN3C(=O)NC4(CCCc5sccc54)C3=O)c2C)cc1 (stereo not given)	-6	3	-1	1	5	25*
CC(=O)Cc1cc(O)c2ccccc2c1OC(=O)c1ccc(Br)cc1	28*	3	2	3	7	4
O=S(=O)(N/N=C/c1ccc2c(c1)OCO2)c1ccc(Br)cc1	4	26*	0	7	-1	1

From PubChem
